Key:
[1] = target: T1, Ephrin type-B receptor 2 (Homo sapiens) (UniProt P29323); conditions: at 1 µM
T1 sequence (whole entry): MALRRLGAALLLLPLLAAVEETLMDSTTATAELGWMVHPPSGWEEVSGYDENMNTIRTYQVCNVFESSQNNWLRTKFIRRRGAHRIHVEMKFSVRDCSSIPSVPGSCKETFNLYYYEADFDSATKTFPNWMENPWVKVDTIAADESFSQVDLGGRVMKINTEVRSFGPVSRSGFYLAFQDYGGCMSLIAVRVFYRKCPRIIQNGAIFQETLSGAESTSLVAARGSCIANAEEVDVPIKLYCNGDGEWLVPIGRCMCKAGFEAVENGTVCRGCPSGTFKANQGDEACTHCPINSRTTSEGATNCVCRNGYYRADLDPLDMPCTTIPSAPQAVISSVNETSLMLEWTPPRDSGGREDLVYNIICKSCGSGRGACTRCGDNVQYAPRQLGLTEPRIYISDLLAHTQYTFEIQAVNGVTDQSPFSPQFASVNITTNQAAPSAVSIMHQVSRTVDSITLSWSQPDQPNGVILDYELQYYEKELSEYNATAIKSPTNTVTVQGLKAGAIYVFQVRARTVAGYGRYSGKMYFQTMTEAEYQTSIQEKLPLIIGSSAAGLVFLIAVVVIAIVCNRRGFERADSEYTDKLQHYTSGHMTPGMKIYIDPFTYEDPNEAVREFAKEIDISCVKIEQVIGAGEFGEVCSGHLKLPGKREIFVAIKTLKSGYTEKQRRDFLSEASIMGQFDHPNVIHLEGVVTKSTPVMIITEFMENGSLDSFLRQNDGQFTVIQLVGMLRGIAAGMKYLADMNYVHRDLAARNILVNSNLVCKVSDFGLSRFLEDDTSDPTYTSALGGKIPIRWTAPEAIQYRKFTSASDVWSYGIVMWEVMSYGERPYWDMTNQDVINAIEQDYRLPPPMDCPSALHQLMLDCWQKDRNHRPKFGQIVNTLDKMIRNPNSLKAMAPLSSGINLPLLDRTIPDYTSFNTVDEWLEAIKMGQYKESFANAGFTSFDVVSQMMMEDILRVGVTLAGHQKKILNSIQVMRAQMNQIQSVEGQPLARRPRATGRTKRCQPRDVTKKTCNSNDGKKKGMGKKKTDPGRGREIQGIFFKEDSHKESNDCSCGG

[2] = target: T2, Ephrin type-B receptor 3 (Homo sapiens) (UniProt P54753); conditions: at 0.1 µM
T2 sequence (whole entry): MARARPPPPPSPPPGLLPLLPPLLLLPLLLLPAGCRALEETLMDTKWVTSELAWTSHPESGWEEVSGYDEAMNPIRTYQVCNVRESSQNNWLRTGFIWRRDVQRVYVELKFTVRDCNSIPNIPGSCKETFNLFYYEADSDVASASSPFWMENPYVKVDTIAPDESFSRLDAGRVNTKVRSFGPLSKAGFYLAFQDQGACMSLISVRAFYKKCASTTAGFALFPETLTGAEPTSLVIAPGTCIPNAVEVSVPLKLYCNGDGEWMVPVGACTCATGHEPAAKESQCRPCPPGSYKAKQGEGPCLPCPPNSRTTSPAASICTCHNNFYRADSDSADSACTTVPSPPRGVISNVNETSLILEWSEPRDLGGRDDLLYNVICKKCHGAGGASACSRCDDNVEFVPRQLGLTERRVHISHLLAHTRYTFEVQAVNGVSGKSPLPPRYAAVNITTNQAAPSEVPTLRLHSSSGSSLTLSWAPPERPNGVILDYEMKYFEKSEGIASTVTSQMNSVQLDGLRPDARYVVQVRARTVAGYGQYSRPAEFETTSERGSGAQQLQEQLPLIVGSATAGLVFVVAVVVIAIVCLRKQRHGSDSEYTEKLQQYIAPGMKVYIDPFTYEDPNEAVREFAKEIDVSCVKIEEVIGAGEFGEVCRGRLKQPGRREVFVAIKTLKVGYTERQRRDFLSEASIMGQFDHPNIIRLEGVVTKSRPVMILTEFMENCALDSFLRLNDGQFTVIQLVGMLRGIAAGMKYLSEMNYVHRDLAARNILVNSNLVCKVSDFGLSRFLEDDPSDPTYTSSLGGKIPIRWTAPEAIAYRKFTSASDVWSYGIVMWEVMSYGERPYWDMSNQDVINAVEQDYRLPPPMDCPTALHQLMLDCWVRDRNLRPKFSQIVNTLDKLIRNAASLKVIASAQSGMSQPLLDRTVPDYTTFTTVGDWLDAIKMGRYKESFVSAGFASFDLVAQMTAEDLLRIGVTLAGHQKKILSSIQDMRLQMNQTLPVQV

[3] = target: T2, Ephrin type-B receptor 3 (Homo sapiens); conditions: at 1 µM
[4] = target: T3, Ephrin type-B receptor 4 (Homo sapiens) (UniProt P54760); conditions: at 0.1 µM
T3 sequence (whole entry): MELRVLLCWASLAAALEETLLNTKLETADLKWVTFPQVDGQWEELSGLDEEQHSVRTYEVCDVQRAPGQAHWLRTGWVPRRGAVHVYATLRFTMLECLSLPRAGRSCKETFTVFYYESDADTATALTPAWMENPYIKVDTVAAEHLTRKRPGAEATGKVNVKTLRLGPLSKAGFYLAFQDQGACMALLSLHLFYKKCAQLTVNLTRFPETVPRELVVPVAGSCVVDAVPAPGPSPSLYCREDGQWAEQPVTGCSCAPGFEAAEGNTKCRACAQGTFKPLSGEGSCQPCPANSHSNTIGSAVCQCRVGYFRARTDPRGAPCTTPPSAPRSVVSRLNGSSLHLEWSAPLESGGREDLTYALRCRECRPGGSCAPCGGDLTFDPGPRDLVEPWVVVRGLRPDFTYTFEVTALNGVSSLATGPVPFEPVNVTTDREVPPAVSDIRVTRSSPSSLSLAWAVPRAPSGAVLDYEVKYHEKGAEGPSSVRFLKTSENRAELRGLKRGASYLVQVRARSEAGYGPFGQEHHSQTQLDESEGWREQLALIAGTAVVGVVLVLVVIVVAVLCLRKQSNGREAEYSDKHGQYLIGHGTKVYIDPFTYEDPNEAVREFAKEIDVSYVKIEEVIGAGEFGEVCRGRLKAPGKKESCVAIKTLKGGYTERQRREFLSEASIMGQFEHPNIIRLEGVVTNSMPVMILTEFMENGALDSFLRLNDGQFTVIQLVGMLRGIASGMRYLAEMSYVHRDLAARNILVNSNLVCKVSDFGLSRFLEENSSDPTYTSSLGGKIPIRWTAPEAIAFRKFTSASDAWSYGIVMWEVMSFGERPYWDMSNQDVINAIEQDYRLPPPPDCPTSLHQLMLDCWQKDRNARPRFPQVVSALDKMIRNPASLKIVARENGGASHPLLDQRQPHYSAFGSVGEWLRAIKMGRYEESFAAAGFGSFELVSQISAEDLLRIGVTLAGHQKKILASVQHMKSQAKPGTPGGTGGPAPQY

[5] = target: T3, Ephrin type-B receptor 4 (Homo sapiens); conditions: at 1 µM
[6] = target: Receptor tyrosine-protein kinase erbB-4 (Homo sapiens) (UniProt Q15303); conditions: at 0.1 µM
Sequence of Receptor tyrosine-protein kinase erbB-4 (Homo sapiens) (Q15303 whole entry): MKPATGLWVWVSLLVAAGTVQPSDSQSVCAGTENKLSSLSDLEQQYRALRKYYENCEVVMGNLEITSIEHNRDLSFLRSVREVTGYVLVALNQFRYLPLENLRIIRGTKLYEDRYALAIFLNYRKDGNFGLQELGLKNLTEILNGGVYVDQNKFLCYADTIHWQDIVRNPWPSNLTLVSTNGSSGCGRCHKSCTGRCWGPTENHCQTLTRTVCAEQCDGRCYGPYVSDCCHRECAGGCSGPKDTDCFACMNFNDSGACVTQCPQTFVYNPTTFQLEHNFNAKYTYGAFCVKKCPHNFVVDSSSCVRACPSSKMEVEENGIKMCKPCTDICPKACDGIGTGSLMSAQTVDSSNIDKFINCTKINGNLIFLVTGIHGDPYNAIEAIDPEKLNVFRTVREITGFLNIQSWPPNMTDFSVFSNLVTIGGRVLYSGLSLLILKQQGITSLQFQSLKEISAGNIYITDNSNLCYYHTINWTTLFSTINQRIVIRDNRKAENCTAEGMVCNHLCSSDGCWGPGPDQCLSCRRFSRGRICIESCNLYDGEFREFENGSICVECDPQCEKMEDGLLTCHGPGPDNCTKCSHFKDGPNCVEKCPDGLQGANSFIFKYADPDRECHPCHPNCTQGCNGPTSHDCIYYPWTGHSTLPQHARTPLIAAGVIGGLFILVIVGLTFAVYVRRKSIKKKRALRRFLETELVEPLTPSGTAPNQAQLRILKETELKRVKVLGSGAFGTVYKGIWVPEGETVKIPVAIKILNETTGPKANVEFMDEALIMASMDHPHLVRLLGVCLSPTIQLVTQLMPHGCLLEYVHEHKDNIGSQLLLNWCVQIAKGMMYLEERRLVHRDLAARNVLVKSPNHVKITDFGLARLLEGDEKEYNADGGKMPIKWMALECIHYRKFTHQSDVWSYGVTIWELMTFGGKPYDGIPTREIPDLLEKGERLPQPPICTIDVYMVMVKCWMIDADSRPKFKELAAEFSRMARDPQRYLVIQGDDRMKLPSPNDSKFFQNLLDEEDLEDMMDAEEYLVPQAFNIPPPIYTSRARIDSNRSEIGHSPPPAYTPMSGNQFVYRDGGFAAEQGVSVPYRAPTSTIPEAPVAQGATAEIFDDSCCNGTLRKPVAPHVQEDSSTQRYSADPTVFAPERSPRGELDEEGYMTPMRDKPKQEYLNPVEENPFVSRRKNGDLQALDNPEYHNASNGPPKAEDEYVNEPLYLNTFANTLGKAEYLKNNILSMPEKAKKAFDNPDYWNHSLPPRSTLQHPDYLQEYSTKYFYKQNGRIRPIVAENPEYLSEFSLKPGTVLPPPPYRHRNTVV

[7] = target: Receptor tyrosine-protein kinase erbB-4 (Homo sapiens) (UniProt Q15303); conditions: at 1 µM
[8] = target: Tyrosine-protein kinase Fer (Homo sapiens) (UniProt P16591); conditions: at 0.1 µM;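 further: reported figures are averaged percent inhibition of FER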
Sequence of Tyrosine-protein kinase Fer (Homo sapiens) (P16591 whole entry, looked up): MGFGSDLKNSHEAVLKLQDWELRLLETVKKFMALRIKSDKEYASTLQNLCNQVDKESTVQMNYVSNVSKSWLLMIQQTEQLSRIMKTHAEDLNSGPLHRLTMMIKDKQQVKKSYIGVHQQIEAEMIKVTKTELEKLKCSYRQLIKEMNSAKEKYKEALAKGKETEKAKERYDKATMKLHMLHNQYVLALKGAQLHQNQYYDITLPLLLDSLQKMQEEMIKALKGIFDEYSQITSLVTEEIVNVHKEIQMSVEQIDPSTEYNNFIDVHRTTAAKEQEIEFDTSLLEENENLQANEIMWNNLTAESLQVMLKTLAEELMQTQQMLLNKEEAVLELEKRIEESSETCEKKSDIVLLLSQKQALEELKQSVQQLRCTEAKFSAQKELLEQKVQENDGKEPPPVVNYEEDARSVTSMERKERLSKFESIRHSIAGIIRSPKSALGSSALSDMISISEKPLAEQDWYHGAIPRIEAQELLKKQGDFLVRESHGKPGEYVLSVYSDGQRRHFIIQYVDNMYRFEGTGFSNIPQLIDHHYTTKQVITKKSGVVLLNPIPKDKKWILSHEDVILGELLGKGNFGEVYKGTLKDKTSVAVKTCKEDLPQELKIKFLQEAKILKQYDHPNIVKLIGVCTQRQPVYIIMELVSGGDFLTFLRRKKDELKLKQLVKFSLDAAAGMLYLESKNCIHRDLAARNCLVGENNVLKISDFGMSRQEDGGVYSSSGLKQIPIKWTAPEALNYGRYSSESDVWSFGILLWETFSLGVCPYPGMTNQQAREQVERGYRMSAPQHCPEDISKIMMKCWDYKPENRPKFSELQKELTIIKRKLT

[9] = target: Receptor tyrosine-protein kinase erbB-2 (Homo sapiens) (UniProt P04626); conditions: at 0.1 µM
Sequence of Receptor tyrosine-protein kinase erbB-2 (Homo sapiens) (P04626 whole entry): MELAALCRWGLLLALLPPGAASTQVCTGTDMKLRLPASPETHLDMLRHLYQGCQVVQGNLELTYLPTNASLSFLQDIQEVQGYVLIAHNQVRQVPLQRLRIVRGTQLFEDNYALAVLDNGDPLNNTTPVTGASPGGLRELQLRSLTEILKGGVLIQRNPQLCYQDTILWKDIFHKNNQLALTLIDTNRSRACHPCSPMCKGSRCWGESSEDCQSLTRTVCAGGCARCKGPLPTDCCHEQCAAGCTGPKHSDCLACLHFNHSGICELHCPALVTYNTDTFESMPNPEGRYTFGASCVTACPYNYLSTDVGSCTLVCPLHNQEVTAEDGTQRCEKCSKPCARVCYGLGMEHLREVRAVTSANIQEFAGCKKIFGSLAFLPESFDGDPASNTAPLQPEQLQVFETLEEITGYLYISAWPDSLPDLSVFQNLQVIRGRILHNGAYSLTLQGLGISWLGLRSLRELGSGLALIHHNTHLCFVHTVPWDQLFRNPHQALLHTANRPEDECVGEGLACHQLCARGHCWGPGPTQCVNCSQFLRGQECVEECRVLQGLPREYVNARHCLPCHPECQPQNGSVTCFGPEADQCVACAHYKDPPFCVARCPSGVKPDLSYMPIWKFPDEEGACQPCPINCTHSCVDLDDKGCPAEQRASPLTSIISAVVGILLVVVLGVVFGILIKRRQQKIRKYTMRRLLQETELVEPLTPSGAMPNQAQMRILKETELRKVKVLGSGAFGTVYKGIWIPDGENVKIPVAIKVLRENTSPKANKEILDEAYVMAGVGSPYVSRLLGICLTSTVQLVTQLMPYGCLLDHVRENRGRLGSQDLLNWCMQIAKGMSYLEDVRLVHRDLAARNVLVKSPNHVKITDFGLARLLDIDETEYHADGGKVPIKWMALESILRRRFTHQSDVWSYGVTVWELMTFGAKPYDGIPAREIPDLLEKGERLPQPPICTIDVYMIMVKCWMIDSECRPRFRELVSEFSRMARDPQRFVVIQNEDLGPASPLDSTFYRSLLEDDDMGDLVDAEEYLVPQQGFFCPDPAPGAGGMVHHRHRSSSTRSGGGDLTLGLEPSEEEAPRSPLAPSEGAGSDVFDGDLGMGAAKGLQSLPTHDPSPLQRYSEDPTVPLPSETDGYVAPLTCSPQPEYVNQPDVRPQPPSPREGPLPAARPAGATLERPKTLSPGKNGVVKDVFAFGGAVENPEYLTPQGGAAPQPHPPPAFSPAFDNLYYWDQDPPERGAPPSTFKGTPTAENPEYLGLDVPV

[10] = target: Receptor tyrosine-protein kinase erbB-2 (Homo sapiens) (UniProt P04626); conditions: at 1 µM

| SMILES | inhibition [1] | inhibition [2] | inhibition [3] | inhibition [4] | inhibition [5] | inhibition [6] | inhibition [7] | inhibition [8] | inhibition [9] | inhibition [10] |
| --- | --- | --- | --- | --- | --- | --- | --- | --- | --- | --- |
| O=C(O[C@H]1CN[C@H](C#Cc2cc3ncnc(Nc4ccc(Cc5ccccc5)cc4)c3s2)C1)N1CCOCC1 | 6.03% | 4.37% | 3.49% | -0.73% | 1.41% | 112% | 107% | -1.21% | – | – |
| Cc1cccc2c1NC(=O)/C2=N\Nc1ccc(S(N)(=O)=O)cc1 | 5.1% | 5.12% | 2.12% | 1.36% | 2.09% | 11.5% | 11% | 1.4% | 0.78% | 1.05% |
| CCn1c(-c2nonc2N)nc2ccccc21 | 10.1% | 5.49% | 2.17% | 1.03% | 1.88% | 12.3% | 12.3% | 5.9% | 0.88% | -2.17% |
| COc1ccc2[nH]c3c4[nH]c5ccc(OC)cc5c4c4c(c3c2c1)C(=O)NC4=O | 17.6% | 0.84% | -4.62% | -0.01% | 4.21% | 14.5% | 45.9% | 29.1% | 1.76% | 5.83% |
| COC(=O)Nc1nc2ccc(Oc3ccc(NC(=O)Nc4cccc(Cl)c4)cc3)cc2[nH]1 | 68% | 4.58% | 5.18% | 4.66% | 14.4% | 6.76% | 9.87% | 1.61% | -0.47% | 5.3% |
| CC(=O)Nc1cccc(C#Cc2cncnc2Nc2ccc(OCc3cccc(F)c3)c(Cl)c2)c1 | 10.7% | 4.08% | 0.84% | 1.66% | 2.84% | 20.5% | 57.1% | 1.31% | 0.38% | 10.5% |
| Cc1ccc(O)cc1Nc1ccnc2cc(-c3ccccn3)ccc12 | 91.9% | 18.1% | 53.3% | 87.3% | 95.1% | 35.1% | 75.6% | 5.39% | 2.16% | 11.6% |
| CCn1cc(-c2ccnc3[nH]ccc23)c(-c2cccc(NC(=O)Nc3ccc(OCc4ccccc4)cc3)c2)n1 | -2.78% | 0.02% | 0.9% | -1.27% | 3.47% | 9.5% | 63.5% | 0.08% | 2.85% | 2.75% |
| COc1ccc(-c2nn3ncccc3c2-c2ccnc(Nc3ccc4c(c3)OCCO4)n2)cc1 | 35% | 1.77% | 6.41% | -0.35% | 15.6% | 55.9% | 108% | 1.56% | 0.95% | 17.2% |
| CCn1c(-c2nonc2N)nc2c(C#CC(C)(C)O)ncc(OC3CCNCC3)c21 | 4.11% | 3.01% | 4.06% | 1.92% | 1.63% | 5.65% | 10.3% | -0.68% | 5.64% | 3.93% |
| COc1cc(Nc2nccc(Nc3ccc4c(C)n[nH]c4c3)n2)cc(OC)c1OC | 65.5% | 2.52% | 0.24% | 11.2% | 54.8% | 11.9% | 27.6% | 6.42% | -1.05% | 0.32% |
| N#Cc1c(NC(=O)CN2CCOCC2)sc2c1CCCC2 | 12.9% | 4.21% | 4.07% | 2.41% | 0.41% | 7% | 5.12% | 8.53% | 2.23% | 4.83% |
| Fc1ccc(-c2nn3ccccc3c2-c2ccncc2)cc1 | 17.7% | 4.48% | 8.05% | 1.73% | 4.73% | 10.8% | 27.2% | 1.5% | 1.52% | 2.31% |
| CCOc1ccc2c(-c3ccnc(Nc4cccc(C(F)(F)F)c4)n3)cnn2n1 | 9.64% | 3.96% | 2.33% | 1.01% | 2.81% | 7.09% | 6.85% | 1.8% | 4.13% | 2.54% |
| COc1ccc(CNC(=O)c2ccc(-c3cc(-c4nnc(C)o4)ccc3C)cc2)cc1 | 10.6% | -0.7% | 0.39% | 1.69% | -0.88% | 2.27% | 7.19% | 2.8% | 3.57% | 10.7% |
| Nc1nc(-c2cccc(Cl)c2)c(-c2ccc3ncccc3n2)s1 | 15.5% | 5.95% | 5.53% | 2.58% | 3.57% | – | 28.1% | 4.91% | 2.61% | 5.7% |
| NS(=O)(=O)c1ccc(Nc2ncc(-c3ccccc3)o2)cc1 | 7.75% | 4.17% | 3.33% | 2.27% | 1.72% | 8.79% | 10.5% | 2.73% | 2.57% | 2.77% |
